Source: PubChem BioAssay
Activity calls are given as the source filed them. Unless noted, no rule for the calls is given here.

Assays:
[1] = tested on: Wnt5a (protein binding on small-molecule microarray); assay: small molecules binding Wnt5a protein – biophysical, small-molecule microarray, 635/667 nm fluorescence, primary screen (AID 1142); details: 635 nm fluorescence, higher = more signal;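 also: fluorescence read at 667 nm with signal to noise per printed feature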
[2] = ATP-based viability of Huh7 replicon cells – cell-based, CellTiter-Glo luminescence, basal, 48 h, cytotoxicity control for HCV replication inhibitor project, primary screen (AID 1143); details: higher = more signal, called active from +8 up or from −8 down;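 also: Huh7 hepatoma cells carrying a hepatitis C replication reporter with no stimulus; test concentration not given here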
[3] = Pseudomonas biofilm growth suppression – PAO1 strain, BacTiter-Glo luminescence, LB-PBS, primary screen (AID 1144); details: P. aeruginosa PAO1 biofilm, 12 h, higher = more signal
[4] = basal CRE-LacZ reporter activity in PC12 – cell-based, unstimulated, primary screen (AID 1145); details: no forskolin, luminescence, 4.5 h, higher = more signal, called active from +8 up or from −8 down
[5] = forskolin-driven CRE-LacZ activity in PC12 – cell-based, CRE-LacZ reporter, forskolin-stimulated, primary screen (AID 1146); details: luminescence, 4.5 h, higher = more signal, called active from +8 up or from −8 down;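 also: PC12 cells with 6xCRE LacZ reporter stimulated by forskolin 10 µM; beta-galactosidase reporter signal reflecting CREB driven transcription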
[6] = molecular target: Streptavidin (Streptomyces avidinii) (UniProt P22629); assay: compounds binding control protein streptavidin – biophysical, small-molecule microarray, 635/667 nm fluorescence, artefact control for SMM compound annotation, primary screen (AID 1147); details: higher = more signal;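 also: signal reflects streptavidin binding to arrayed compounds as a control protein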
[7] = probe aInhba binding on compound microarray – biochemical, small-molecule microarray, 635/667 nm fluorescence, primary screen (AID 1148); details: higher = more signal;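 also: score merges 667nm spot fluorescence with signal-to-noise for antibody binding to printed compounds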
Torsin-1A (Homo sapiens) [8] = molecular target: Torsin-1A (Homo sapiens) (UniProt O14656); assay: TOR1A wild-type binding on microarray – cell lysate, small-molecule microarray, lysate, 635/667 nm, primary screen (AID 1149); details: COS7 hTOR1A-WT lysate, 635 nm fluorescence, higher = more signal
Torsin-1A (Homo sapiens) [9] = molecular target: Torsin-1A (Homo sapiens) (UniProt O14656); assay: torsin A mutant lysate binding on microarrays – cell lysate, small-molecule microarray, COS7 lysate, 635/667 nm fluorescence, primary screen (AID 1150); details: COS7 hTOR1A mutant lysate, 635 nm fluorescence, higher = more signal;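 also: score pools 667 nm emission and signal to noise measuring lysate protein binding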
[10] = tested on: Sonic hedgehog protein (Shh); assay: Sonic hedgehog microarray binding compounds – biochemical, small-molecule microarray, 635/667 nm fluorescence, primary screen (AID 1151); details: 635 nm fluorescence, higher = more signal;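 also: Shh protein binding to compounds spotted on small-molecule microarray slides; score combines spot fluorescence intensity with signal-to-noise across triplicate slides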
[11] = optical density shifts of acrAB sulA E. coli – strain DRC41, OD650, 48 h, E. coli filamentation inducer project, primary screen (AID 1152); details: higher = more signal, called active from +8 up or from −8 down;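 also: E. coli MC1000 strain DRC41 lacking acrAB efflux pump and sulA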
[12] = probe aLefty1 binding on compound microarray – biochemical, small-molecule microarray, 635/667 nm fluorescence, primary screen (AID 1153); details: higher = more signal;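 also: score merges spot fluorescence with signal-to-noise ratio from the scanned slide images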
[13] = plasmodial surface anion channel blockers, osmotic lysis – cell-based, P. falciparum Indochina, OD700, 1 h, primary screen (AID 1154); details: P. falciparum Indochina infected RBC osmotic lysis, higher = more signal, called active from +8 up or from −8 down
[14] = plasmodial surface anion channel blockers, osmotic lysis – cell-based, P. falciparum Indochina, OD700, 2 h, primary screen (AID 1155);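 also: lysis reports solute entry through the parasite surface anion channel PSAC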; details: P. falciparum Indochina infected erythrocytes, higher = more signal, called active from +8 up or from −8 down
[15] = changes in parasitized red cell lysis, either direction – P. falciparum Indochina, OD700, 3 h, PSAC antagonist project, primary screen (AID 1156); details: P. falciparum-infected erythrocytes, osmotic lysis, higher = more signal, called active from +8 up or from −8 down
[16] = plasmodial surface anion channel blockers, osmotic lysis – cell-based, P. falciparum Indochina, OD700, 18 h, primary screen (AID 1157); details: P. falciparum Indochina infected erythrocytes, osmotic lysis OD700, 18 h; higher = more signal, called active from +8 up or from −8 down
[17] = S6 kinase pathway phospho-S6 level changes – cell-based, A549, cytoblot, luminescence, serum-stimulated, primary screen (AID 1158); details: 5 h, higher = more signal;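 also: serum-stimulated A549 lung adenocarcinoma cells; signal is phosphorylated S6 detected by cytoblot immunostaining with HRP secondary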
[18] = molecular target: NADPH oxidase 2 (Homo sapiens) (UniProt P04839); assay: compounds shifting NOX2 Amplex Red fluorescence – cell-based, HEK293-NOX2, PMA-stimulated, NOX inhibitor project, primary screen (AID 1159); details: 45 min, higher = more signal, called active from +8 up or from −8 down; also: test concentration not given here
[19] = molecular target: NADPH oxidase 4 (Homo sapiens) (UniProt Q9NPH5); assay: compounds shifting NOX4 Amplex Red fluorescence – cell-based, HEK293-NOX4, tetracycline-induced, NOX inhibitor project, primary screen (AID 1160); details: HEK293-NOX4, Amplex Red H2O2 fluorescence, 45 min; higher = more signal, called active from +8 up or from −8 down
[20] = molecular target: NADPH oxidase 5 (Homo sapiens) (UniProt Q96PH1); assay: compounds shifting NOX5 Amplex Red fluorescence – cell-based, HEK293-NOX5, NOX inhibitor project, primary screen (AID 1161); details: HEK293-NOX5, ionomycin, 45 min, higher = more signal
NADPH oxidase 5 (Homo sapiens), sequence (Q96PH1 whole entry, looked up): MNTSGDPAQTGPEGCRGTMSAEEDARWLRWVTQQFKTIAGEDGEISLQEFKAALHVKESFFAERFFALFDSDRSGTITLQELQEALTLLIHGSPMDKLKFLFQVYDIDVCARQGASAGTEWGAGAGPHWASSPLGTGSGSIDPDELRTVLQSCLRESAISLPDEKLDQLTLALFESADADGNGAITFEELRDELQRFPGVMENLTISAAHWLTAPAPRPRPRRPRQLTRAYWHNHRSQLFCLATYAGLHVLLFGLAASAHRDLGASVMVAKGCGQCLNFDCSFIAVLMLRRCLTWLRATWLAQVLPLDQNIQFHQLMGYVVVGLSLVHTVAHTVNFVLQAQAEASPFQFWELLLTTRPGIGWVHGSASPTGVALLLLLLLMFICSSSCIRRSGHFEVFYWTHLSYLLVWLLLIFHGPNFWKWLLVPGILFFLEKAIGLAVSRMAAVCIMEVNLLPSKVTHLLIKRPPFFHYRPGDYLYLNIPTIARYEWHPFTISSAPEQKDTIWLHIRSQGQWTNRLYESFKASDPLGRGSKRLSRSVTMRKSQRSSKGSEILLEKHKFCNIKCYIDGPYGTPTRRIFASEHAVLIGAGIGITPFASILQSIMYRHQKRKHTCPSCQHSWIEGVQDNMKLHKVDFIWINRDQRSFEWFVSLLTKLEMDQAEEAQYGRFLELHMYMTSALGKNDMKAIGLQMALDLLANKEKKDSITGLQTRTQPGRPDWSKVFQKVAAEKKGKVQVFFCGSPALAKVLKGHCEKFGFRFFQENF

Torsin-1A (Homo sapiens), sequence (O14656 whole entry, looked up): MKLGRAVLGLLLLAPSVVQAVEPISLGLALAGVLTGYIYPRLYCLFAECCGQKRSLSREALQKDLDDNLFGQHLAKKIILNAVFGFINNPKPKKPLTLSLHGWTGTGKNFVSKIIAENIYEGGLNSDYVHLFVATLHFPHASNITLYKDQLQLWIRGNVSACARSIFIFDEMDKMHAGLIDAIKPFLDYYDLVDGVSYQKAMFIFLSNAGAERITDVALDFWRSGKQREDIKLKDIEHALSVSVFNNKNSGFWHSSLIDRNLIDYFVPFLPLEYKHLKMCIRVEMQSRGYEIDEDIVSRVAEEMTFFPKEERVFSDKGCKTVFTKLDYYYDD
Streptavidin (Streptomyces avidinii), sequence (P22629 whole entry, looked up): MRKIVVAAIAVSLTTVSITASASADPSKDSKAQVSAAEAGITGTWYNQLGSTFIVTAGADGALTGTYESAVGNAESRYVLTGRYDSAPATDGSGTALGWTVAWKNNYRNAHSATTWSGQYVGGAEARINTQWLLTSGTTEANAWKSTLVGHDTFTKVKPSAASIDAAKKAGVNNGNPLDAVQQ
NADPH oxidase 2 (Homo sapiens), sequence (P04839 whole entry, looked up): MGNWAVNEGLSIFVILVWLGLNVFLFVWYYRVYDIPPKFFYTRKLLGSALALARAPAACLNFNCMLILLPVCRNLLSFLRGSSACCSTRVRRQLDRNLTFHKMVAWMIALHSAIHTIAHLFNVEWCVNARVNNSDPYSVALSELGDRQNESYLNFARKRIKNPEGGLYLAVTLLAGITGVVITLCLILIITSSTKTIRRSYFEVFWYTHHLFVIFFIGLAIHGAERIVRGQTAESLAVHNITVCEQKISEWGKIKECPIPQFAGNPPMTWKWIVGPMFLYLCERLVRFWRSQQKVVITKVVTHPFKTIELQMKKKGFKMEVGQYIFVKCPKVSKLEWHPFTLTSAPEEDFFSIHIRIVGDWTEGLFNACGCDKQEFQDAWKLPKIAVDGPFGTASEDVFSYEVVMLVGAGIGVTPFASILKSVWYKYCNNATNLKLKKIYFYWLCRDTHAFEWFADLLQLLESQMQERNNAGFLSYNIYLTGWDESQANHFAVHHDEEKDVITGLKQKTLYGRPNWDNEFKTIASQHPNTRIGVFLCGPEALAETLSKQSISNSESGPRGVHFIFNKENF
NADPH oxidase 4 (Homo sapiens), sequence (Q9NPH5 whole entry, looked up): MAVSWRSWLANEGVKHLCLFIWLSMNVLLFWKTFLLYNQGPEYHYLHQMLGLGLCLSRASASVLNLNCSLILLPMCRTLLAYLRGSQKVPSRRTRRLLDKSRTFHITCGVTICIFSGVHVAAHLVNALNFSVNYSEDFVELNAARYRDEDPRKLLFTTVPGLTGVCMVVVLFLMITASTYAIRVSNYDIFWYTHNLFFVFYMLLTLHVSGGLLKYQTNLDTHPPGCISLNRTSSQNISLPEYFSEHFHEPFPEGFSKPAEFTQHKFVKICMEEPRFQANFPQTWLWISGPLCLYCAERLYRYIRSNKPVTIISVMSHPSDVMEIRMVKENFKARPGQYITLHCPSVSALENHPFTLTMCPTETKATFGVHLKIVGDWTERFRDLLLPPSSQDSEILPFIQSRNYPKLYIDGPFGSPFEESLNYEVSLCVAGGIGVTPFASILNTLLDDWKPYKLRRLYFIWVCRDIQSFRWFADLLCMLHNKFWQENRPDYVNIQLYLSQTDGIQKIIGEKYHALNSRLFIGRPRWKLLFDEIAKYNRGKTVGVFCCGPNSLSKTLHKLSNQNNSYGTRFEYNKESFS

| Structure (SMILES) | composite z-score [1] | z-score [2] | z-score [3] | z-score [4] | z-score [5] | composite z-score [6] | composite z-score [7] | composite z-score (Torsin-1A (Homo sapiens) [8]) | composite z-score (Torsin-1A (Homo sapiens) [9]) | composite z-score [10] | z-score [11] | composite z-score [12] | z-score [13] | z-score [14] | z-score [15] | z-score [16] | z-score [17] | z-score [18] | z-score [19] | z-score [20] |
| --- | --- | --- | --- | --- | --- | --- | --- | --- | --- | --- | --- | --- | --- | --- | --- | --- | --- | --- | --- | --- |
| CC(C)C(CO)N1C(=O)[C@]2(C)C3C(=O)OCCC/C=C\[C@H]3OC23C=CCN(c2ccc(Cl)cc2)C(=O)[C@@H]13 (stereo not given in full) | -0.269 | -0.199 (inactive) | 1.25 (inactive) | -0.358 (inactive) | 1.11 (inactive) | -0.476 | -0.128 | -1.47 | -0.856 | 0.279 | -0.785 (inactive) | -0.0929 | 1.12 (inactive) | 0.31 (inactive) | 0.787 (inactive) | 0.673 (inactive) | -0.197 | 1.47 (inactive) | 1.04 (inactive) | 1.69 |
| C=C(C(=O)CC[C@H](OC(=O)c1cccnc1)c1cccc(OCCO)c1)C(C)C | -0.13 | -1.04 (inactive) | -0.285 (inactive) | 17.7 (active) | -0.464 (inactive) | 0.0502 | -0.0719 | 1.17 | -0.206 | 0.389 | 0.184 (inactive) | 0.0327 | 14.4 (active) | 2.83 (inactive) | 1.76 (inactive) | 1.04 (inactive) | -0.0915 | 0.657 (inactive) | -0.0784 (inactive) | -2.05 |
| C[C@]1(C(=O)O)c2ccccc2C(=O)N(Cc2ccccc2)[C@H]1c1ccc(CO)cc1 | -0.326 | -1.25 (inactive) | 0.461 (inactive) | 0.001 (inactive) | -0.301 (inactive) | -0.867 | -0.176 | -1.06 | -0.224 | -1.98 | 0.576 (inactive) | -0.147 | 3.5 (inactive) | 0.52 (inactive) | 1.06 (inactive) | 0.548 (inactive) | -0.0555 | 0.67 (inactive) | 0.917 (inactive) | 0.42 |
| NC(=O)N1C(=O)C2C(C1=O)C1C=C(CCCO)C2C(c2cccs2)N1Cc1cc2c(cc1Br)OCO2 (stereo not given) | -0.25 | -0.477 (inactive) | -0.584 (inactive) | 0.424 (inactive) | -0.298 (inactive) | 1.13 | -0.0983 | -0.164 | 0.279 | 0.0313 | 0.0978 (inactive) | 0.254 | 17.7 (active) | 2.3 (inactive) | 0.865 (inactive) | 0.872 (inactive) | 0.413 | -0.848 (inactive) | -0.662 (inactive) | -1.1 |
| CC(=O)n1cc(C(O)C2C=CC3C(=O)N(c4ccccc4)C(=O)C3N2Nc2ccccc2)c2ccccc21 (stereo not given) | 0.689 | -3.34 (inactive) | -0.504 (inactive) | 0.436 (inactive) | -0.507 (inactive) | 0.862 | 0.426 | 0.14 | 1.08 | 0.497 | -1.45 (inactive) | 0.681 | 20.1 (active) | 2.76 (inactive) | 1.12 (inactive) | -0.568 (inactive) | 1.32 | -3.07 (inactive) | -4.86 (inactive) | -4.68 |
| O=C(CS)NCCCCCCNC(=O)[C@@H]1C[C@@H]2C(=O)N3CCC[C@H]3C(=O)N2[C@@H]1c1cccc(OCCO)c1 | 0.939 | -0.497 (inactive) | -1.05 (inactive) | -1.35 (inactive) | -1.07 (inactive) | 0.283 | -0.128 | 1.19 | 1.34 | 1.7 | 1.89 (inactive) | 0.113 | 2.94 (inactive) | -0.677 (inactive) | 1.94 (inactive) | -1.78 (inactive) | 2.09 | 1.17 (inactive) | 0.87 (inactive) | 0.222 |
| CCCNC(=O)[C@@]1(c2ccc([N+](=O)[O-])cc2)CC(=O)N(C2CCCCC2)[C@@H]1c1ccc(CO)cc1I | 1.01 | -4.24 (inactive) | -0.326 (inactive) | -0.682 (inactive) | 1.18 (inactive) | 0.277 | 0.306 | 0.224 | 0.451 | 1.85 | -0.123 (inactive) | 0.317 | 19.3 (active) | 3.4 (inactive) | 3.38 (inactive) | 0.722 (inactive) | -0.275 | 1.02 (inactive) | 0.187 (inactive) | 1.16 |
| CN(C)CCCNC(=O)[C@@]1(c2ccc([N+](=O)[O-])cc2)CC(=O)N(CC23CC4CC(CC(C4)C2)C3)[C@@H]1c1ccc(CO)cc1 | 0.461 | -5.82 (inactive) | -0.262 (inactive) | -0.295 (inactive) | -0.741 (inactive) | 2.03 | 0.641 | -0.183 | 0.0626 | 0.989 | -3.6 (inactive) | 0.885 | 0.924 (inactive) | -0.365 (inactive) | -0.788 (inactive) | -0.798 (inactive) | -2.28 | -8.3 (active) | -2.09 (inactive) | 0.357 |
